This is a sample that favours compounds with a hit; in the whole collection about 8.7% have one here.
Pf growth 96h: P. falciparum growth inhibition at 96 hour, primary screen for plastid delayed-death inhibitors | Potency, µM (doses to about 28.7 µM), for the others: top-dose activity change, negative = inhibition, hits mostly inhibitors | P. falciparum luciferase reporter growth, 96 h | AID 504834 | actives 6.9% (n = 320,000)
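Two-generation exposure (96 h) targets delayed-death phenotype. Reporter parasites carrying integrated firefly luciferase, in red cells at 2% hematocrit and 0.05% parasitemia final, kept at 37 C, 5% CO2; luminescence loss indicates inhibition.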
Vaccinia Venus: inhibitors of vaccinia virus (Venus reporter) | Vaccinia virus Venus reporter expression, fluorescence | Potency, µM (highest dose often 36.5 µM), inactives show at the top dose activity change, negative = inhibition, most hits filed as inhibitors | actives 0.46% (n = 330,000) | AID 720580; calls by dose curve; tested in A549 cells; also: nearly all actives have a fitted effect of over 30% in size
Pf growth 48h: P. falciparum growth inhibition at 48 hours (one generation); P. falciparum luciferase growth in erythrocytes, 48 h; Potency, µM (series often up to 28.7 µM), without a hit: top-dose activity change, negative = inhibition, most hits filed as inhibitors; actives 5.9% (n = 310,000); AID 504832
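Luciferase-expressing parasites in RBCs, 2% Hct / 0.1% parasitemia final; RPMI 1640 + 0.5% Albumax; 37 C, 5% CO2, one generation; luminescence read-out, lower signal = inhibition.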
VACV mCherry inh: vaccinia inhibition (mCherry reporter); Vaccinia virus mCherry reporter infection, fluorescence; Potency, µM (doses to about 36.5 µM), without a hit: at the highest dose activity change, negative = inhibition, usual class: inhibitors; actives 0.63% (n = 310,000); calls by dose curve; tested in A549 cells; also: nearly all actives have a fitted effect of over 35% in size
AMA1 RON2 block: disrupts binding of P. falciparum AMA1 to RON2; actives 0.2% (n = 360,000); Potency, µM (series often up to 58.2 µM), inactives show at the highest dose activity change, negative = inhibition, most hits filed as inhibitors; AlphaScreen AMA1-biotinylated RON2 peptide binding;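 also: 0% = vehicle wells and -100% = peptide control; nearly all actives have a fitted effect of over 45% in size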
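AMA1 (3D7) with his tag at 25 nM final met compounds first, then biotinylated RON2 peptide at 25 nM; detection used donor plus acceptor beads, 10 µg/mL apiece, read by AlphaScreen after 30 min at room temperature.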
Starred values were filed as active, the others as inactive; [ ] = dose if it differs, or a comment. Unless noted, calls follow the shape of the dose curve; as a rule, active = well fitted curve in the direction sought with a large enough effect; inconclusive = small, poorly fitted or top-dose-only effect, or another doubt; inactive = no such curve, though single readings can be large; an effect the other way counts as inactive or inconclusive. Unless noted, % is scaled to controls: 0 for no effect and ±100 for the full control effect; potency is read from the fitted curve at half-maximal effect.

What do the screens show for `CCOC(=O)c1ccc(CN(Cc2ccc(F)cc2)S(=O)(=O)c2cc(C(=O)Nc3ccccc3CC)ccc2F)cc1`?
Vaccinia Venus: -9.9%; VACV mCherry inh: -14.5%

Results for O=C(OCC1COc2ccccc2O1)c1c(F)cccc1F (centres undefined) ?
Pf growth 96h: inconclusive; Vaccinia Venus: -12.3%; Pf growth 48h: 4.15µM*; VACV mCherry inh: -22.3%; AMA1 RON2 block: 16.2%

How did COC(=O)C(C)Sc1nnc(Cc2cc(=O)[nH]c(=O)[nH]2)n1-c1cccc(OC)c1 (centres undefined) do in these assays?
Pf growth 96h: 15.8%; Vaccinia Venus: 0.2%; VACV mCherry inh: 47.4%; AMA1 RON2 block: 6.2%

Results for CC(C)CCNc1nc2c(S(=O)(=O)c3ccc(Br)cc3)nnn2c2ccsc12 ?
Vaccinia Venus: -23.7%; VACV mCherry inh: -21.9%

Results for CCCCCC(=O)Nc1cc(S(=O)(=O)N2CCCCC2)ccc1N1CCOCC1 ?
Pf growth 96h: inconclusive; Vaccinia Venus: -10.6%; Pf growth 48h: 13.1µM*; VACV mCherry inh: -17.0%; AMA1 RON2 block: -2.4%

Results for CC(=O)N1CCc2cc(S(=O)(=O)C(C)CC(=O)Nc3ccc(Br)c(C)c3)ccc21 (centres undefined) ?
Vaccinia Venus: -7.5%; VACV mCherry inh: -17.7%

How did Cc1cccc(N2CCN(C(=O)c3ccc(NC(=O)CC4SC(N5CCCC5)=NC4=O)cc3)CC2)c1C (centres undefined) do in these assays?
AMA1 RON2 block: -3.7%

Results for COc1cnc(-c2ccccn2)nc1Sc1ccccc1 ?
Pf growth 96h: inconclusive; Vaccinia Venus: -26.6%; Pf growth 48h: 13.1µM*; VACV mCherry inh: inconclusive; AMA1 RON2 block: 84.9%

How did O=C(NCCCN1CCOCC1)c1ccccc1N1C(=O)[C@@H]2Cc3c([nH]c4ccccc34)C(c3cccc(Cl)c3)N2C1=O (some centres undefined) do in these assays?
Pf growth 96h: 9.28µM*; Vaccinia Venus: -24.6%; Pf growth 48h: inconclusive; VACV mCherry inh: -29.9%; AMA1 RON2 block: -28.9%

How did O=C(CN1C(=O)COc2ccccc21)c1cccc(Cl)c1 do in these assays?
Pf growth 96h: inconclusive; Vaccinia Venus: -3.7%; Pf growth 48h: 9.7%; VACV mCherry inh: -9.0%; AMA1 RON2 block: -0.1%

What do the screens show for `C=CCOc1ccc(/C=N/NC(=O)C(=O)Nc2ccccn2)cc1OC`?
Pf growth 96h: 4.15µM*; Vaccinia Venus: -0.9%; Pf growth 48h: 6.6%; VACV mCherry inh: -5.2%; AMA1 RON2 block: 10.6%

Results for CCCn1c(C2CCCN2c2nc(-c3cccc(Br)c3)cs2)nc2cc(Cl)c(Cl)cc21 (centres undefined) ?
Pf growth 96h: 9.28µM*; Vaccinia Venus: -16.8%; Pf growth 48h: 11.7µM*; VACV mCherry inh: -18.5%; AMA1 RON2 block: 99.4%

Results for CCn1c(-c2ccccc2F)nc2cc(NC(C)=O)cc(C(=O)N3CCCC3c3nccs3)c21 (centres undefined) ?
Vaccinia Venus: 5.0%; VACV mCherry inh: -10.3%

Results for CCOC(=O)c1cccc(NC(=O)COc2ccc3c(C)cc(=O)oc3c2)c1 ?
Vaccinia Venus: 0.6%; VACV mCherry inh: -4.0%

Results for Cc1nc2sc3c(c2c(=N)n1N)CCCC3 ?
Pf growth 96h: 10.4µM*; Vaccinia Venus: -6.3%; Pf growth 48h: -1.9%; VACV mCherry inh: inconclusive; AMA1 RON2 block: 12.4%

Results for c1ccc(CCc2ccccc2-c2nc(-c3cccnc3)no2)cc1 ?
Pf growth 96h: inconclusive; Vaccinia Venus: -13.1%; Pf growth 48h: 13.1µM*; AMA1 RON2 block: 134.3%

How did CCC(=O)c1c[nH]c(C(=O)NCCc2ccccn2)c1 do in these assays?
Pf growth 96h: 33.6%; Vaccinia Venus: -10.5%; Pf growth 48h: 33.9%; AMA1 RON2 block: 6.6%

How did CCc1ccc(CNC(=O)CCCN2C(=O)c3cccnc3Oc3ccc(Cl)cc32)cc1 do in these assays?
Vaccinia Venus: -3.2%; VACV mCherry inh: -10.0%

What do the screens show for `Cn1nc(C(=O)Nc2nc(-c3ccccn3)cs2)c2ccccc2c1=O`?
Pf growth 96h: 3.29µM*; Vaccinia Venus: -15.5%; Pf growth 48h: 4.15µM*; VACV mCherry inh: inactive; AMA1 RON2 block: 23.5%

How did COc1cc(-c2cc(C)c3cccc(OC)c3n2)cc2c1OCCN(C(=O)CC1NC(=O)c3ccccc31)C2 (centres undefined) do in these assays?
Vaccinia Venus: -0.4%; VACV mCherry inh: inactive

How did COc1ccc(NC(=O)c2c(NCc3sccc3C)sc3c2CCCCC3)c(OC)c1 do in these assays?
Vaccinia Venus: 6.4%; VACV mCherry inh: -9.4%

Results for CCOC(=O)C1CCCN(C(=O)c2nn(-c3ccc(OC)cc3)c(=O)c3c2c2ccccc2n3C)C1 (centres undefined) ?
Vaccinia Venus: -2.0%; VACV mCherry inh: -8.2%

Results for CC1CCCCN1C(=O)C1CCN(c2nc(-c3ccccc3)nc3c2CCC3)CC1 (centres undefined) ?
Pf growth 96h: inconclusive; Pf growth 48h: 7.38µM*; AMA1 RON2 block: 17.7%

How did Cc1ccccc1C(=O)c1c[nH]c(C(=O)NCCc2ccccn2)c1 do in these assays?
Pf growth 96h: 9.28µM*; Vaccinia Venus: -14.8%; Pf growth 48h: 11.7µM*; VACV mCherry inh: inactive; AMA1 RON2 block: 4.9%

What do the screens show for `OC(C#CCN1CCCC1)c1ccccc1` (centres undefined)?
Vaccinia Venus: -6.3%; Pf growth 48h: 17.2%; VACV mCherry inh: -10.7%; AMA1 RON2 block: 7.7%

Results for COc1ccccc1[C@@H]1C(c2cccc(C)c2)=NN(c2ccccc2)[C@H]1C(=O)N1CCOC1=O ?
Pf growth 96h: 10.4µM*; Vaccinia Venus: -22.2%; Pf growth 48h: 13.1µM*; VACV mCherry inh: -1.2%; AMA1 RON2 block: 30.3%

Results for CCCCCC(=O)Nc1cc(S(=O)(=O)N2CCOCC2)ccc1N1CCCC1 ?
Pf growth 96h: -5.9%; Vaccinia Venus: -17.6%; Pf growth 48h: 9.9%; VACV mCherry inh: -4.3%; AMA1 RON2 block: 8.9%

What do the screens show for `O=C(CSc1ccccc1)NCCCc1ccccc1`?
Pf growth 96h: 14.7µM*; Vaccinia Venus: -11.6%; Pf growth 48h: 5.9%; VACV mCherry inh: inactive; AMA1 RON2 block: 6.9%

What do the screens show for `CC(C)CNC(=O)C1CCCN(C(=O)NCc2ccccc2)C1` (centres undefined)?
Pf growth 96h: 4.65µM*; Pf growth 48h: 4.1%; AMA1 RON2 block: -3.3%

What do the screens show for `COc1ccccc1/C=N/NC(=O)c1c(-c2ccccc2)noc1C`?
Pf growth 96h: 2.08µM*; Vaccinia Venus: -15.5%; Pf growth 48h: -14.8%; VACV mCherry inh: -1.2%; AMA1 RON2 block: 9.2%

What do the screens show for `CC(C)CCn1nc(C(=O)Nc2nc3c(s2)CCCC3)c2ccccc2c1=O`?
Pf growth 96h: inconclusive; Vaccinia Venus: -4.7%; Pf growth 48h: 10.4µM*; VACV mCherry inh: -13.5%; AMA1 RON2 block: 20.8%

Results for CCC(=O)OCc1cnc(C)c2oc(=O)c(C(=O)Nc3ccc(CC)cc3)cc12 ?
Vaccinia Venus: -6.3%; VACV mCherry inh: -10.7%

Results for COc1ccc(-c2nc3cc(C)ccc3cc2CN(C(=O)c2cc(C)nn2C)C2CC2)cc1OC ?
Vaccinia Venus: -17.3%; VACV mCherry inh: -14.1%

How did CC(C1CC1)N(Cc1ccccc1)C(=O)NC(=O)c1ccccc1 (centres undefined) do in these assays?
Pf growth 96h: -2.0%; Vaccinia Venus: -0.5%; Pf growth 48h: -1.8%; VACV mCherry inh: inactive; AMA1 RON2 block: -2.0%
